A number with no mark means an inactive call.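 Rule for the calls: active = MAPPIT score above the 99th percentile of random reference set scores in the same batch; inactive = at or below it.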
Legend:
Assay in all cases: MAPPIT interaction score (arbitrary units); higher = stronger binary interaction signal, active = hit call of the paper
CG13494 = conditions: MAPPIT configuration: N-C; pair source set: screen_3
CG13510 = conditions: MAPPIT configuration: N-N; pair source set: Lit-BS-16
CG13560 = conditions: MAPPIT configuration: N-N; pair source set: Finley_Y2H
CG13840 = conditions: MAPPIT configuration: N-N; pair source set: Curagen_low_conf
CG5674 = conditions: MAPPIT configuration: N-N; pair source set: screen_2
Klp98A = conditions: MAPPIT configuration: N-N; pair source set: screen_1
Rpn13 = conditions: MAPPIT configuration: N-N; pair source set: screen_2
CG13843 = conditions: MAPPIT configuration: N-C; pair source set: screen_3
Os-C = conditions: MAPPIT configuration: N-N; pair source set: RRS
CG13901 = conditions: MAPPIT configuration: N-N; pair source set: Finley_Y2H
CG5862 = conditions: MAPPIT configuration: N-N; pair source set: Curagen_high_conf
RpLP1 = conditions: MAPPIT configuration: N-N; pair source set: Curagen_low_conf
CG13965 = conditions: MAPPIT configuration: N-C; pair source set: screen_4
CG14074 = conditions: MAPPIT configuration: N-N
GstO3 = conditions: MAPPIT configuration: N-N; pair source set: DPIM
Su(var)2-10 = conditions: MAPPIT configuration: N-C; pair source set: screen_3
TrxT = conditions: MAPPIT configuration: N-N; pair source set: screen_2
CG1416 = conditions: MAPPIT configuration: N-N; pair source set: DPIM
CG14190 = conditions: pair source set: RRS
CG42512 = conditions: pair source set: RRS
CG14282 = conditions: MAPPIT configuration: N-C; pair source set: RRS
CG14464 = conditions: MAPPIT configuration: N-N; pair source set: RRS
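Note: HEK293T cells with Epo stimulation, STAT-responsive firefly luciferase reporter, fold induction versus unstimulated cells divided by the larger fold induction of two negative controls lacking either bait or prey.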

B1: CG5021 (protein)
chain: MASATVRNVPLLDDDTIPFGEEDEMRDPSRAGQKYTHPYVTFFHLFFRGAAILIYMFCGWFSDSFITSFVFVVLFLSADFWTVKNISGRLLVGLRWWNYVDDDGVSHWVFESKNSESYQSRVNKNEQRIFWLGLILCPVFWGLFFLFALFGLKFKWLLLVMIAIALNAANLYGYVKCNYGANKDLNSAATDFVKTQFFKNAVDIMTRPSGAPPPTNVRPTGVV
CG13494
  MAPPIT interaction score: 0.956

B2: Grip75 (protein)
chain: MIHDLLLACRSHNPEQLGIKAFNETTVIDQFIHPCEREIFMDIIKIIKVYQEVEQFTHSSGRKSDTHGELPDSLHGYYLLNLAKGIEMALEEYYAEIGRLEKYCLGNERNSLSYVYNALYAKFPLLVFMRNLITEIHVLNLRGCVLLHNLHQQCEHGDIQLEKAIKIIMKPVKNAFFSSLAHWLLFGVIDDVHSEFFIKFTPTDAVDGSSFSKSATCSLLSAEKNPEDYIWQYEVNMSQLPGFFSIVLAEKVLFVGQTVLVFKMGRNVKVKNKTDPLAAKLAELDSDDIYQLWSGRESEFFKMVVDLSNEDTINVFRLEKVIIDIKNYVSARLSEIAVNEVDLERQMGLIKDFFLLGRGEFYLEFCSQMVGTMETYREERFKNVTRSFELAATVTGITDDLDKFSLICQRSTSEPDDTSDFNFLQGLSLKYEYEWPLNLLFSPTTIERYNNIFRFLLIIRTYQYEIQRVWAKQTWRAKSAKDVPPNNKIITLRNYLMFFLNNMQYYIQVDVLESQFGILMNVIKSRSDFEVIQRAHTVFLANVLSHCFLLNESETQLNVTGSQNRNPIYGTLLKLFGICEKFAHMTQTKDPSDDLEDEVDQLNESFGVQIASLIQLLVDVKSASCLGPLSQLLLRLDFNCWFSASHNTSA
CG13510
  MAPPIT interaction score: 0.427

B3: Treh (protein)
chain: MFKLPTISLLLVSWSCLVALSQAKTYSLPDLTTDYNNAIPVDEEEAQDPFASCKIYCEGNLLHTIQTAVPKLFADSKTFVDMKLNNSPDKTLEDFNAMMEAKNQTPSSEDLKQFVDKYFSAPGTELEKWTPTDWKENPSFLDLISDPDLKQWGVELNSIWKDLGRKMKDEVSKNPEYYSIIPVPNPVIVPGGRFIEFYYWDSYWIIRGLLYSQMFDTARGMIENFFSIVNRFGFIPNGGRVYYHGRSQPPLLTGMVKSYVDFTNDDKFAIDALDTLEHEFEFFVNNHNVTVKNHSLCVYRDSSSGPRPESYREDVETGEEFPTDEAKELHYSELKAGAESGMDFSSRWFISPTGTNDGNRSALSTTSIVPVDLNAYLYWNAKLIAEFHSKAGNTKKVTEYETKAEKLLLGIQEVLWNEEAGVWLDYDMINQKPRDYYTPTNLSPLWVKAFNISESEKISASVMAYIERNKLDSFPGGVPNTLSYTGEQWDAPNVWAPMQYILVEGLNNLNTPEAKNMSLKWATRWVKTNFAAFSKDRHMYEKYNADEFGVGGGGGEYEVQTGFGWSNGVIIEWLSKHGRDISIGSGCGCLAGEKRQ
CG13560
  MAPPIT interaction score: -0.19

B4: sina (protein)
chain: MSNKINPKRREPTAAAAGAGATGVATNTSTSTGSSSAGNTSSANTSSSSSSSLSSAGGGDAGMSADLTSLFECPVCFDYVLPPILQCSSGHLVCVSCRSKLTCCPTCRGPLANIRNLAMEKVASNVKFPCKHSGYGCTASLVYTEKTEHEETCECRPYLCPCPGASCKWQGPLDLVMQHLMMSHKSITTLQGEDIVFLATDINLPGAVDWVMMQSCFGHHFMLVLEKQEKYDGHQQFFAIVQLIGSRKEAENFVYRLELNGNRRRLTWEAMPRSIHEGVASAIHNSDCLVFDTSIAQLFADNGNLGINVTISLV
CG13840
  MAPPIT interaction score: -0.135
CG5674
  MAPPIT interaction score: -0.0161
Klp98A
  MAPPIT interaction score: 0.0642
Rpn13
  MAPPIT interaction score: 0.72

B5: Dpit47 (protein)
chain: MKQMAAQKAWTDEERLELAAQLDAELDAFIDGLEKKRYEEGWPEDRWQEEMDKHPFFMKRAPQPGDDVHPMFEGLQKLKYDPEENTRDELALNYKEDGNFYMKHKKFRMAIYSFTEGIKTKTDNPDVLAVLYNNRSAAHFFIKNYRSSLSDAQRALFYKPDYTKARWRSAQCAYELERFDLCTQMCEELLEVDVDNEVAIALLHKNKMKKLEIERNQRKEAAEAKRRLTRFHRLRDAIEQRAIKFDDQKVGKKDVLSEELLYPKFLPLEDHPVHLDEDGSTLIWPAAFSYPEFLYSDFYQQLPETTTMRDCLATLLTEKLPYDKAHNYRLGNVHVYYENRKVGCVHKVDEEKQLAEIIAEKGFFVSGGALLFYVVHKDSRVEQEFINERRRPMVYS
CG13843
  MAPPIT interaction score: 3.75 (active)
Os-C
  MAPPIT interaction score: 1.52

B6: Ufl1 (protein)
chain: MGSDWDEIKRLAADFQKAQLTSTLQKLSERNCVEIVTLLLEKQMLEVVFTNDGKEYITPDHLEREIQDELYVNGGRANLVEVSKTLNVDLSRIELLAERISAENQSVHLVLGQLIDEDYISHIAQEINEKLVQRGEVSISELASQFDLPSDFLQHDVVEKHLGKIIKGRQDASNPRVFFTQAYIQRCKAKIRGALAAITRPINVAVILQKIGVQEKIFYSLLDEIAPAGQVTSKQANSQYVPHIYAKTQADWVNSFYKQNSFLEYDAIQKLGISDAKSYIRKQFPNEEFLYLKRVALGARLVELTVVTALNECSATKQYLDLTTILPSNLSEEDIEEVFSTIMAQKHSNPSNFVYLDGIVFSQPYLAQLVQPCQALAESQAKAAIDGGVYQQYIVEKTLAQKGNVSTQELEDEGKVDKRDERRKKASSGKAGGGAQGRETKTKSTKKHQRGKAAAQFDSDDEDDAQQGSRGGGGASKKAVKPLELVKTADIVKLITASLEEEGLEHLSKSIASLYTNQFNQTALARAQELFEATPQTNRRQTHAAIQDRINTLLIDIRLYEKGLKLFPQDTQTQLVKYLLKSLGNEICNELSLYVASECNLTVKNTNLNVDQRNKLAQECEAQYRAALLEQNKALNKSIDDFELATETVLKTCSMIIKKVDKKKDRLLIADHKKKLQKQLLECNEPALLLHLAALILFTTITGSILHASGKFVSAILQHIRGSLNEDQNALLLRYHDLVLQVLQAIPDSNESKLANEHLQTMQNQVVELAQNFSRASISKAD
CG13901
  MAPPIT interaction score: 1.55
CG5862
  MAPPIT interaction score: -0.395
RpLP1
  MAPPIT interaction score: -0.273

B7: RpLP2 (protein)
chain: MRYVAAYLLAVLGGKDSPANSDLEKILSSVGVEVDAERLTKVIKELAGKSIDDLIKEGREKLSSMPVGGGGAVAAADAAPAAAAGGDKKEAKKEEKKEESESEDDDMGFALFE
CG13965
  MAPPIT interaction score: 2.1

B8: PI31 (protein)
chain: MESGSTAKTGDFFYGWDLLYKTVKADVSKKSDLLIALVHFLLTKHYNFRCVGVGDDKTLPEEEGSELLPDSWNDDDTKYSLRYVHDKMLYLLLGHITEGSLLINLLDINTKKVSNICVEPETLVPEVKGGITTIMPSASEIVERYRRELLDPVFTGNSREVTTQTTNSPRPIGSDPDPLRIGEPRRGGSFIPSAFEPRPFGFPDVGRGDLDPLGRGGHGNLFSFPSRPNMGPGPVPRFDPFNPLNPNRPGQGGINPDHMRPPDWNPDYYM
CG14074; pair source set: screen_1
  MAPPIT interaction score: -0.274
GstO3
  MAPPIT interaction score: 0.447

B9: z (protein)
chain: MSAQGEGGGAGGSGGGGAGSDGGGNAGQSSTGSGTVAVTNGGNSSAKNQLPLTPRFTAEEKEVLYTLFHLHEEVIDIKHRKKQRNKYSVRETWDKIVKDFNSHPHVSAMRNIKQIQKFWLNSRLRKQYPYRDGSSSNLSSGSAKISSVSVSVASAVPQQQQQQHHQQHDSVKVEPEYQISPDASEHNPQADTFDEIEMDANDVSEIDEDPMEQQQQQQQEAQAQAQAQAQAQAQVQSAAAEMQKMQQVNAVAAAAAANATMINTHQINVDQISAEKLTLNDLLHFKTARPREEIILIKHPEATATQIHTIPTQAQQHPMATITAGGYNQQIISEIKPQQITLAQYQAQQQQQAQAQAQAQAQAQAQAQAQAQAQAQAQQLAQQQLAAAQHQQLAAAVQVHHQQQQQQQAAVAVQQQQAAAAAAVKMQLTAATPTFTFSALPTVTAATTVPAAVPVPVATASSGSANSVAVNTSTASSVSINNTSLGGGGGNGATNSSATAADSFEERMNYFKIREAELRCKEQQLATEAKRIELNKAQDELKYMKEVHRLRVEELTMKIRILQKEEEQLRKCSTS
CG14074; pair source set: screen_2
  MAPPIT interaction score: -0.404
Su(var)2-10
  MAPPIT interaction score: 1.09
TrxT
  MAPPIT interaction score: -0.122

B10: M6 (protein)
chain: MSKVKNLLAKMLQRFGKNSSQADSQRYDSLEEIAQNQANERMLRATQVGLEEHLVICLETEAGSFYWHSQ
CG1416
  MAPPIT interaction score: -0.155

B11: tut (protein)
chain: MDFESKYCTSQVNGTITITTRKVLDENLKSLLDEGKGELFLSCIPRNHSCSPRWIVEVASELGEVYIMRYKIDFSGNSRGYAYLQYINVDLKESAMQYLPMRFRQLCMCLRVEPSTNNRELVLKNVESSLRPWQVYQEMLKIHPFTIVRVYEYQLDQFFYIFEYRNNDSAASAHQRVRNSIRKFGEHAHISWLTAENILSRASGSFCFQREVSQNRTRRVPPRQKGCFKF
CG14190; MAPPIT configuration: N-C
  MAPPIT interaction score: 0.351
CG14190; MAPPIT configuration: N-N
  MAPPIT interaction score: -0.511
CG42512; MAPPIT configuration: N-C
  MAPPIT interaction score: -0.391
CG42512; MAPPIT configuration: N-N
  MAPPIT interaction score: 0.0427

B12: Fkbp12 (protein)
chain: MGVQVVPIAPGDGSTYPKNGQKVTVHYTGTLDDGTKFDSSRDRNKPFKFTIGKGEVIRGWDEGVAQLSVGQRAKLICSPDYAYGSRGHPGVIPPNSTLTFDVELLKVE
CG14282
  MAPPIT interaction score: -0.281

B13: Cdk12 (protein)
chain: MHASSAAATALVEYSDVSSEDFSDQEAGDLDADAGKGAGNIKKPKPAPDNQFSKGRLDAKPDKEGYDNYRSRRAEDSSDPVAAGSRQTSSSEATNPREEPSQASNTSKDELWGREIYMSSDSIDTDELEAEMKRQKRKKQKKEKHKHKSKKKSKKRKKKRAKSYSSIDSMSDNDINALLDRRYTPPTAPSKSNERTVSAAPSSFTPHNLKESSSPATPPPVRRPNTNSNYYGESSLETANSALGSNLQVTVTNKQSISNRLRSPPPSSRSSGNGPRFGNSPRTPPPSHYSSSGGGGVGSGSVVRDSRSSRYVNSPHKEDVSAHHRSSHDHGYQGRYSGAGSSSHDTRKVKRLSPELDRYNHQPSTPPHKRRKFSDGREVGLGNFEHSRHHSGKYERYSRDRYSRRSSRSPSVQHSRSRQSPSGGLSSGSNAFRHGGSHKHKYGTTVSSTPSHTTRTSKRASGTGTSGDRYSRSPRTSSRYMESSPPSPVGASGSHHYHHRRSPRMRQRTRGDSRRRSPSSASSESSASRSRSPTSRDLKHKREEYIKKISETSLFAELVKDRHKRQKALKEIIERQEENSNSNSNGALTINDNSSSVDGNTPNAADGRSAPGSGTPAAASTTSNGLQALGSKPDLDLNNIPMPNKQNDSVVSNPASNADVPDSVAQLKQPLLVPPFSASKNNIKPKSLTSLPLPPGMNVLDLAGARSPSPGQKKESDEKNVTSSGSANKSVLNLPMPPVIPGSEELSGDDDVIDSPEDFDAPAVGTVHGHGGGPGTTRQRPVILNRRDSRNNVRDWGERCVDVFEMIAQIGEGTYGQVYKARDHHTNDMVALKKVRLEHEKEGFPITAVREIKILRQLNHRNIVNLHEIVTDKQDAVEFRKDKGSFYLVFEYMDHDLMGLLESGMVDFNEENNASIMKQLLDGLNYCHKKNFLHRDIKCSNILMNNRGKVKLADFGLARLYNADDRERPYTNKVITLWYRPPELLLGEERYGPSIDVWSCGCILGELFVKRPLFQANAEMAQLETISKICGSPVPAVWPNVIKLPLFHTLKQKKTHRRRLREDFEFMPAPALDLLDKMLDLDPDKRITAEDALRSPWLRKINPDEMPTPQLPTWQDCHELWSKKRRRQMREQQESLPPTVIASTKYQQHGATMVGDA
CG14464
  MAPPIT interaction score: 0.381
